The text below walks through data of ChEMBL document CHEMBL3988442, “University of Dundee, Small-Polar-MMV Screening Library” (2021).

Out of some 69,000 compounds screened, about 420 (0.61%) showed an effect of 50% or more. Only a selection was taken, and strong results are over-represented in it overall.

For this assay, the target named is T1, Histidine--tRNA ligase (Leishmania infantum) (UniProt A4I591).
T1 sequence (whole entry): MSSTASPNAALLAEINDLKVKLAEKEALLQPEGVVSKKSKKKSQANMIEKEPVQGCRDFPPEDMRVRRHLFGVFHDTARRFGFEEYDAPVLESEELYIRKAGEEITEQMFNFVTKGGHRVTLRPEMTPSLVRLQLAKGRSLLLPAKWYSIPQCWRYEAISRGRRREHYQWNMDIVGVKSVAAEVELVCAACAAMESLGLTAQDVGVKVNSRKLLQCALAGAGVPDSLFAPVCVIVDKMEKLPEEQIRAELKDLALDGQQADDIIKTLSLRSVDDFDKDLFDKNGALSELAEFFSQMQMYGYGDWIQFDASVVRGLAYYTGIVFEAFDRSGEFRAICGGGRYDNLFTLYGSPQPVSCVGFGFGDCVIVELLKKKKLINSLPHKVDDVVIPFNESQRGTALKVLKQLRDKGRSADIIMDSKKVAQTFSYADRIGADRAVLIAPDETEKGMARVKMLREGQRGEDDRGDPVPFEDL
The assay is described as follows: Leishmania infantum Histidine tRNA synthetase (LdHisRS). In kind it is functional. To be noted: 30 µM. Also on record: scale not given: in the data most compounds retested in dose-response had high values.
As for `Cc1c(CS(C)(=O)=O)cccc1NC(=O)CC1CCCC1`, the Percent Effect worked out at 11.7%.
With `O=C(c1ccncc1)N1C[C@@H]2CC[C@H](C1)N(C(=O)N1CCOCC1)C2`, the Percent Effect was 12.6%.
In the case of `O=C(Cn1ccnc1)N1C[C@@H]2CC[C@H](Oc3cccc(F)c3)[C@@H]2C1`, the Percent Effect amounted to 7.29%.
The figure for `CCc1cc(N2CCSCC2)n2nc(C)c(C)c2n1` is -0.971%; for `Cn1cccc(NC(=O)N2CCC(Cc3ccccc3)C2)c1=O` (centres undefined) it is 106%.
The figure for `NC(=O)NCC(=O)N1C[C@H]2CC[C@@H]1CN(Cc1cscn1)C2` is 0%; for `O=C(NCCNc1cncc(Br)c1)c1ccc(O)cc1` it is 42.5%; for `Cc1cncc(C(=O)N2C[C@@H]3CN(S(C)(=O)=O)CCO[C@@H]3C2)c1` it is 15.1%.
For the compound `CC(=O)N(Cc1noc(C)n1)C1CCN(Cc2ccc(C#N)cc2)C1` (centres undefined), the Percent Effect stood at 17.1%.
Turning to `COCC(=O)N[C@H]1C[C@H]2C(=O)NC[C@@H](CCC(=O)NC3CC3)N2C1`, the Percent Effect amounted to 5.56%.
For the compound `CCCn1nc2c(cc1=O)CN(c1ncnc3ccsc13)CC2`, the Percent Effect is 83.8%.
Take `CN(CCN1CCOCC1)C(=O)CCCc1ccccc1`: the Percent Effect is 11.4%.
As for `Cc1cccc(C(=O)N2CCN(S(C)(=O)=O)[C@@H]3CS(=O)(=O)C[C@@H]32)n1`, the Percent Effect is -2.67%.
With `Cc1nnc(NCCc2coc(-c3ccccc3)n2)c(C#N)c1C`, the Percent Effect was determined as 51.4%.
Take `Cc1nc([C@@H]2C[C@@H]3CCN(C(=O)Cc4cccc(F)c4)C[C@H]3O2)no1`: the Percent Effect was determined as 9.09%.
`CN1CCO[C@@H]2CN(S(=O)(=O)c3ccc(F)cc3)CC[C@@H]2C1`: the Percent Effect stood at 17.9%.
Turning to `CC(C)c1nc2cc(NC(=O)Cn3ccccc3=O)ccc2o1`, the Percent Effect was 12%.
Take `CCN(CC)[C@H]1COC[C@@H]2CN(Cc3cnn(C)c3)C[C@@H]21`: the Percent Effect came out at 15.8%.
In the case of `Cc1nnc(NCc2ccccc2Cl)c(C#N)c1C`, the Percent Effect was 52.3%.
On to `Cc1cccc(CN2C(=O)CC[C@@H]3[C@H]2CCN3Cc2ccc(F)cc2)n1`, for which the Percent Effect was 20.6%.
`CCN1c2ccc(-c3cncn3CC(=O)NC(C)(C)C)cc2CC1C` (centres undefined): the Percent Effect was 42.1%.
In the case of `COc1ccccc1CN1C(=O)O[C@@H]2CN(C(C)C)C[C@@H]21`, the Percent Effect is 3.33%.
For the compound `CCOCCN1CCc2cncnc2C1`, the Percent Effect came to 32.3%.
In the case of `COc1cc(CC(=O)Nc2cccc(C(=O)N(C)C)n2)ccc1C`, the Percent Effect was 54%.
The figure for `O=C(Cc1ccsc1)N1C[C@@H]2COC[C@]2(COc2cccnc2)C1` is 15.4%; for `CCS(=O)(=O)N1C[C@H]2CN(Cc3cccnc3)C(=O)[C@H]2C1` it is 0%; for `O=C(c1ccco1)N1CCO[C@@H]2CN(c3ccccn3)CC[C@@H]2C1` it is 17.5%.
Turning to `Cc1ncnc(N2CCCN(c3nc4ccccc4s3)CC2)c1C`, the Percent Effect amounted to 25.7%.
On to `CC(C)(C)n1ncc2c1NC(=O)CC2c1c(F)cccc1F` (centres undefined), for which the Percent Effect is 26%.
Consider `O=C1CC(c2ccc(C(=O)O)cc2)c2ncn(-c3ccc(Cl)cc3)c2N1` (centres undefined), for which the Percent Effect came to 55%.
The figure for `Cc1csc(N2CCN(C(=O)c3ccc(C)s3)CC2)n1` is 11.4%.
In the case of `Cn1ccc(CN2CCC(CC(=O)NC3CCCC3)CC2)cc1=O`, the Percent Effect was -8.33%.
`COc1ccsc1C(=O)Nc1cc(CN2CCOCC2)ccc1C`: the Percent Effect worked out at -11.1%.
As to `O=c1[nH]c2cc3c(cc2cc1CN1CCCC1c1ccccn1)CCC3` (centres undefined), the Percent Effect was 43.4%.
The figure for `Cc1ccc(S(=O)(=O)Nc2ccc(-n3cccc3C(=O)O)c(C)c2)cc1` is 6.25%; for `CCCn1nc2c(cc1=O)CN(CC(=O)Nc1cc(C)no1)CC2` it is 18.2%; for `COCc1nc2c(o1)CN(C(=O)NCc1ccccc1)C2` it is 16%.
On to `CN(C)C(=O)CO[C@H]1CN(Cc2cccc(C#N)c2)[C@@H]2COC[C@H]12`, for which the Percent Effect was determined as -11.4%.
`Cc1nc(N2CCCC2)nc2c1CCN(C(=O)C1CCCCC1)CC2`: the Percent Effect came to 23.1%.
The figure for `CC(C)NC(=O)N1CCCCC1c1nnc2n1CCNC2` (centres undefined) is 30.3%; for `CCCn1nc2c(cc1=O)CN(Cc1nc(-c3ccoc3)no1)CC2` it is 2.67%; for `Cc1cnccc1NC(=O)CCc1ccsc1` it is 9.33%.
`Cc1cccc(CN2C[C@@H]3COC[C@]3(CNC(=O)C3CCC3)C2)c1`: the Percent Effect is 17.8%.
As to `CNC(=O)NC(=O)CN1CCN(CC2CC2)c2ccccc21`, the Percent Effect was 31.2%.
On to `Cn1nc2c(cc1=O)CN(Cc1coc(-c3cccs3)n1)CC2`, for which the Percent Effect came to 97.6%.
Take `Cc1cc(CN2CCN(CC3CC3)[C@@H]3CS(=O)(=O)C[C@@H]32)cc(C)c1O`: the Percent Effect came out at 8.33%.
The figure for `COc1cccc(OCC(=O)N(C)c2cccnc2N(C)C)c1` is 10.2%.
On to `CC(=O)N1[C@H](Cn2cncn2)C[C@@H]2CN(CC3CC3)CC[C@@H]21`, for which the Percent Effect worked out at 11.1%.
Consider `Cc1nccn1-c1cccc(C2CCCN(C3CCCCC3)C2)n1` (centres undefined), for which the Percent Effect came to 55.6%.
On to `Cc1noc(C)c1CN1C[C@@H]2CC[C@H](C1)N(Cc1cc(F)cc(F)c1)C2`, for which the Percent Effect was 24.7%.
The figure for `COc1ccccc1C1(CNCc2ccc(C#N)cc2)CCOCC1` is 60.4%; for `Cc1cc(N2CCOCC2)ccc1NC(C)c1nc(C(C)C)no1` (centres undefined) it is 39.1%.
As to `CCCN(C(=O)c1ccncc1)c1nc2c(s1)CCc1c-2cnn1C`, the Percent Effect is 82.3%.
`CC(C)C1CCCN1C(=O)Nc1ccc(=O)n(C)c1` (centres undefined): the Percent Effect turned out to be 119%.
